# Measured values: the OligoGym collection
# Molecular target: C5AR1
# Assay: pooled miR-30 sensor sort-seq; sequence = guide strand
# Details: shRNA
# Note: reference of the scale not given here.
row,Sequence,sensor-assay potency score (higher = more potent)
1,TTATTCAGCAGCAGGAAGGTGG,-0.586
2,TACTCCTCCCGGACCACCCGGT,-0.108
3,TAGAAGTTTTATCCACAGGGGT,-0.173
4,TAAGGTAACACCATCCCACGAA,0.399
5,TTTTAAGCGAGAATCTTTCTAC,0.0632
6,TTCTACTTGTCTGTATTCTGAG,0.386
7,TTTGTCGTGGCTGTAGTCCACG,-0.519
8,TACTTGTCTGTATTCTGAGTTC,-0.656
9,TTGAGGTCCAGGGTATCCTTGT,-0.809
10,TGATGCTGTACAATGGACGTGA,0.655
11,TCTACTTGTCTGTATTCTGAGT,-0.792
12,TTAACTCACTTACAAGAGCTTA,-0.512
13,TGAAAGTGTAACAAATCGTGAG,0.282
14,TTCAGTCAACACGTTCCGGAGG,-1.26
15,TCTTCAGTCAACACGTTCCGGA,-0.631

# Molecular target: C5orf51
# Assay: as above
# Details: shRNA
row,Sequence,sensor-assay potency score (higher = more potent)
1,TTAACTAAGTCTAAAAGCCTAG,-0.498
2,TTTATCTTCATTACTCACTTGA,1.06
3,TATCTTAATGTAATACCGCTGT,-0.406
4,AAAATCTTCATCTACTAGCTTG,-0.0873
5,TTGATGGATTTGAACATTCTTT,-0.74
6,TTTAGCTGTGTCTAGATCTTGG,0.753
7,TTCAATATCAGAACTTCTGTAA,0.18
8,TATTAGTGACATAACATCTGTA,0.937
9,TTAACTGGATAGGACATCGATA,-1.18
10,TTATTAGTGACATAACATCTGT,-0.587
11,TTGTATTCCATTCTTGTTCTTT,-0.072
12,TAGAACATGATTACACAGGATG,-0.681

# Molecular target: C5orf56
# Assay: as above
# Details: shRNA
row,Sequence,sensor-assay potency score (higher = more potent)
1,TTTCTTTCCAGAATCTTGGCTG,0.311
2,TTCTTTCCAGAATCTTGGCTGT,0.101
3,AAAGGAGACATTTCTTTCCAGA,-0.416
4,AACACTTGCTGAATAAATGAGT,-0.962
5,TTATAAGCTGCATGAGAGCAGG,-0.803
6,TTGAAGATTCCCTTGGTGTGTT,0.717
7,TTTGAAGATTCCCTTGGTGTGT,-0.413
8,AATCTTGGCTGTAAGCAGCAGA,-0.53
9,TTCACTGCTGCATTGCTGCCAT,-0.146
10,TTGATGACGAGGAAAAAGGAGA,-0.938
11,TCCAATAGGCTACAAACTCTGG,-1.19
12,TTGTTCACTGCTGCATTGCTGC,-0.868
